Our source for the Potency values is PubChem BioAssay AID2061318 (National Center for Advancing Translational Sciences (NCATS), 2025).

Records with an inconclusive call do not appear. Calls of active or inactive are those of the source. Calls come from the whole dose curve; as a rule, active = well fitted inhibition curve with a large enough effect; inconclusive = small, poorly fitted or top-dose-only effect; inactive = flat fitted curve, though single readings scatter.

The nature of the assay: Identification of antibody-drug conjugate (ADC) payloads which are substrates of ATP-binding cassette drug efflux transporters: ABCB1-HEK293-MDR-19 cell line. Particulars: HEK293 ABCB1 (MDR-19) viability, CellTiter-Glo, 48 h. The source says: Antibody-drug conjugates (ADCs) feature an antibody recognizing a specific protein joined to a potent toxic payload. Numerous antibody-drug conjugates have received FDA approval; however, clinical resistance arises. Resistance mechanisms include decreased expression or mutation of the antibody target, impaired payload release, or increased expression of ATP-binding cassette (ABC) efflux transporters associated with multidrug resistance. We therefore sought to characterize the interaction of ABC multidrug transporters with ADC payloads. We performed a high-throughput screen with 27 common ADC payloads using cells lines expressing ABC transporters P-glycoprotein (P-gp, encoded by ABCB1) or ABCG2 (encoded by ABCG2). Confirmatory assays were also performed using cells transfected to express P-gp, ABCG2, or MRP1 (encoded by ABCC1). Several commonly used ADC payloads were substrates of P-gp, including calicheamicin gamma1, monomethyl auristatin E, DM1, and DM4. All the pyrrolobenzodiazepines tested - SJG136, SGD-1882, SG2057, and SG3199 - were substrates of P-gp, ABCG2, and MRP1. […] These findings highlight the risk of transporter-mediated resistance with certain ADC payloads and underscore the importance of selecting payloads that evade ABC transporter recognition in future ADC development.
HEK-293 cells were transfected with empty vector (pcDNA) or vector containing the human ABCB1 (MDR-19), ABCG2 (R-5), or ABCC1 gene (MRP1) and were maintained in EMEM with 2 mg/mL G418 added to maintain transporter expression. The HeLa derivative KB-3-1 and the P-gp overexpressing KB-8-5-11 subline were maintained in DMEM; KB-8-5-11 additionally received 100 ng/mL colchicine. H460 parental cells were obtained from the Division of Cancer Treatment and Diagnosis Tumor Repository, National Cancer Institute at Frederick, MD and were cultured in RPMI. The ABCG2 expressing subline H460 MX20 was generated by selecting H460 cells in 20 nM mitoxantrone. Media in all cases was supplemented with 10% FBS and 1% penicillin-streptomycin. We explored 27 common ADC payloads, in two orthogonal, paired cell line sets-a drug selected and transfected set for each transporter--to identify substrates of the ABC transporters P-gp and ABCG2. Compounds were sourced from Levena Biopharma (San Diego, CA), Selleck Chem (Houston, TX), ChemieTek (Indianapolis, IN), or Microsource Discovery Systems (Gaylordsville, CT). Screening was performed as previously described. Briefly, cells were plated at a density of 500 cells/well in 1536 well plates with compounds added using a 1536-head pin tool (Kalypsys, San Diego CA). Cells were incubated with cytotoxic drugs and processed with CellTiter Glo reagent (Promega, Madison, WI) to determine viability after 48 hours. P-gp substrates were identified by comparing compound activity between paired sets of low-expressing (sensitive) and over-expressing (resistant) cell lines.
A general note: In ATP-based viability assays light output follows the ATP content of the culture.
Consider `COc1cc2cc(c1Cl)N(C)C(=O)C[C@H](OC(=O)[C@H](C)N(C)C(=O)CCS)[C@]1(C)OC1[C@H](C)C1C[C@@](O)(NC(=O)O1)[C@H](OC)/C=C/C=C(\C)C2` (stereo partly specified), for which the Potency is 298 nM (active).

Take `CC[C@H](C)[C@@H]([C@@H](CC(=O)N1CCC[C@H]1[C@H](OC)[C@@H](C)C(=O)N[C@H](C)[C@@H](O)c1ccccc1)OC)N(C)C(=O)[C@@H](NC(=O)[C@H](C(C)C)N(C)C)C(C)C`: the Potency was 66.6 nM (active).

As for `CC[C@@]1(O)C(=O)OCc2c1cc1n(c2=O)Cc2cc3ccccc3nc2-1`, the Potency was 13.3 nM (active).

In the case of `COc1cccc2c1C(=O)c1c(O)c3c(c(O)c1C2=O)C[C@@](O)(C(=O)CO)CC3OC1CC(N2CCOC(OC)C2)C(O)C(C)O1` (stereo partly specified), the Potency was 1.7 nM (active).

Take `COc1cc2cc(c1Cl)N(C)C(=O)C[C@H](OC(=O)C(C)C)[C@]1(C)O[C@H]1[C@H](C)[C@@H]1C[C@@](O)(NC(=O)O1)[C@H](OC)C=CC=C(C)C2`: the Potency was 14.9 nM (active).

Regarding `COc1cc2cc(C(=O)N3C[C@@H](CCl)c4c3cc(O)c3ccccc43)[nH]c2c(OC)c1OC`, the Potency was 1.2 nM (active).
